# From ChEMBL document CHEMBL4513216, “Probing the Open Global Health Chemical Diversity Library for Multistage-Active Starting Points for Next-Generation Antimalarials” (ACS Infect Dis, 2020)
# Hit rate of the full screen: of about 68,000 compounds, about 2,700 (4%) showed an effect of 50% or more. The full list was thinned out, with strong results kept by preference.
# Test system: Plasmodium berghei
# Test: Screen against P. berghei liver stage (PbLuc), transformed with Luciferase, at 2uM
# Type: functional, HepG2
# Settings: tested at 2 uM
row,SMILES,INHIBITION [%]
1,O=C(NC1CCCN(c2ncccn2)C1)c1ccoc1 (centres undefined),36.98
2,COCCN(C(=O)c1nc(-c2ccco2)sc1C)C1CC1,-7.16
3,CC(C)Oc1ncc(C(=O)N2CCCC(C(=O)O)C2)cc1Cl (centres undefined),0.51
4,O=C(C1CC1)N1CCN(c2ccc(-n3cncn3)nn2)CC1,42.14
5,Cc1nn(C)c(C)c1C(C(=O)O)N1CCc2ccccc2C1 (centres undefined),11.33
6,COc1ccccc1C1(C(=O)N2CCN(CC(C)O)CC2)CC1 (centres undefined),58.53
7,Cn1cc(Cl)cc1C(=O)N1CCCN(Cc2ccccc2)CC1,-7.88
8,COc1cccc(CC2(C(=O)O)CCN(c3ccc(Cl)cn3)CC2)c1,7.67
9,Cn1nccc1CN1CCOC(c2cccc(Nc3ccccn3)n2)C1 (centres undefined),-88.78
10,COc1ccc([C@@H]2CN(Cc3ccncc3)C[C@H]2c2cc[nH]n2)cc1,-128.75
11,CS(=O)(=O)c1ccc(OCCCN2CCc3cncnc3C2)cc1,20.53
12,O=C(Cc1ccc(S(=O)(=O)C(F)F)cc1)N1CCCC1,33.7
13,Cc1ccc(C(C)NC(=O)N2CCCN(CC(F)F)CC2)s1 (centres undefined),9.27
14,COCC1CN(C(=O)c2ccnnc2)Cc2c1cnn2C (centres undefined),6.57
15,CN(Cc1ccccc1)CC1(O)CCCN(CC(C)(C)C)C1=O (centres undefined),16.64
16,CCCNC(=O)Cn1cc(-c2ccccc2)cn1,-14.11
17,CCC(=O)NCc1cc(Br)ccc1OC(F)F,43.8
18,CCCn1cc(C(=O)NC2CCN(CC(=O)NC3CC3)CC2)c(C)n1,16.35
19,Cc1c(C(=O)O)nnn1-c1cccc2cccnc12,-58.01
20,CN(C)c1nc(N)nc(CN2CCC(c3ccccc3)CC2)n1,29.6
21,CC(C(=O)Nc1cccc(C(F)(F)F)c1)N(C)CCN1CCOCC1 (centres undefined),-18.99
22,CCS(=O)(=O)N1CCc2ccc(NC(=O)Nc3ccccc3)cc21,20.38
23,Cc1noc(C(C)C)c1C(=O)NCC(c1ccsc1)N(C)C (centres undefined),63.95
24,Cc1cc(NCCC(=O)NC(C)C)nc(-c2ccncc2)n1,-1.96
25,Cn1ncc2c1C(COCC1CC1)CN(S(=O)(=O)C1CC1)C2 (centres undefined),3.63
26,COCCN1CCN(c2nc(O)cc(Cc3ccccc3F)n2)CC1,-35.66

row,SMILES,INHIBITION [%]
1,CC(C)c1nnc2n1CCN(CC(=O)N1CCc3ccccc3C1)C2,54.92
2,COc1ccc(OCc2noc(CN(C)C3CCS(=O)(=O)C3)n2)cc1 (centres undefined),57.91
3,CC(C)N1[C@H](CN2CCCC2)C[C@@H]2CN(C(=O)c3ccoc3)CC[C@@H]21,50.32
4,CC1=C[C@@H](CC#N)[C@H](C(C)C)C[C@H]1CC(=O)N1CCN(C)CC1,62.8
5,O=C([C@@H]1C[C@@H]2CCN(C3CCOCC3)C[C@@H]2O1)N1CCCC1,65.26
6,c1ccc(CNCC2Cn3nnc(-c4ccncc4)c3CO2)nc1 (centres undefined),2.87
7,Cc1cc(OCC(=O)N2CCCC(c3ccn[nH]3)C2)no1 (centres undefined),24.31
8,O=C(NCC1(O)CCSC1)c1ccoc1 (centres undefined),22.4
9,CC(=O)N1CCC2(C1)CN(S(=O)(=O)c1ccccc1)C2,56.76
10,CC1=N[C@@]2(CC[C@@H]3CN(CC4CC4)C[C@@H]32)C(=O)N1CC(C)C,28.85
11,CC(C)CNC(=O)c1ccc2c(=O)n(-c3ccccc3)cnc2c1,43.75
12,COc1c(CNCC(O)c2ccccc2F)c(C(C)C)nn1C (centres undefined),-72.31
13,CCN1CC(C(=O)NCc2ccccc2-n2cccn2)CC1=O (centres undefined),24.91
14,O=C(NCc1ccco1)C1CCCN1Cc1nc(-c2ccco2)no1 (centres undefined),-43.47
15,COCC1Cn2nnc(-c3cnn(C)c3)c2CN1Cc1cccs1 (centres undefined),-34.95
16,CCS(=O)(=O)N1CC[C@H]2C(=O)N(Cc3cccnc3)CCO[C@H]2C1,58.52
17,CC(NC(=O)c1ccsc1)c1ccc2c(c1)NC(=O)CO2 (centres undefined),-34.61
18,Cc1nc(C(=O)N2CCOC(Cc3ccccc3)C2)co1 (centres undefined),5.76
19,Cc1cc(CC(C)NC(=O)Cc2cc(F)ccc2C)[nH]n1 (centres undefined),27.47
20,O=C(CCN1CCCCO1)N1CCC(CO)(CCc2ccccc2)CC1,12.56
21,Cc1cc(C2CCC2)nc(NCCC23CCCN2CCC3)n1,-44.93
22,CSc1ccc(C(CC(=O)O)NC(=O)c2cc(C)on2)cc1 (centres undefined),-70.44
23,CC(O)CN1CCN(C(=O)c2cccn2Cc2ccccc2)CC1 (centres undefined),15.28
24,O=C(CCn1c(C(F)(F)F)cc2cccnc21)N1CCOCC1,48.65
25,Cc1cc(C(=O)N2CC[C@H]3C[C@H](c4ccncn4)O[C@@H]3C2)c(C)[nH]1,-16.33
26,Cc1occc(=O)c1OCc1noc(C(=O)NC(C)C)n1,2.06

row,SMILES,INHIBITION [%]
1,CCN(CC)S(=O)(=O)CC(=O)Nc1ccsc1,64.08
2,Cc1ccc(S(=O)(=O)Nc2ccc(-n3cccc3C(=O)O)c(C)c2)s1,-1.14
3,CN(C)c1ccc(C(=O)N2CCCC(n3cccn3)C2)cn1 (centres undefined),39.54
4,CCN(CC)C(CNC(=O)c1ccnc(N(C)C)c1)c1ccsc1 (centres undefined),86.89
5,CCn1c(CC2CCN(C(=O)c3cc(C(C)C)n[nH]3)CC2)n[nH]c1=O,3.06
6,CNc1nc(N2CCC3(CCCNC3=O)C2)nc2c1CCC2 (centres undefined),56.49
7,Cn1ccnc1C(=O)N[C@@H]1CN(Cc2ccoc2)[C@@H]2CCCO[C@@H]21,26.76
8,N#Cc1cccc(CN2Cc3nccn3CC(CN3CCCC3)C2)c1 (centres undefined),32.04
9,Cc1nc(CNC(=O)Nc2ccc(N(C)C)nc2)sc1C,74.34
10,CC(=O)N[C@@H]1CN(C2CCN(c3cccc(Cl)c3)CC2)C[C@H]1C(C)C,21.97
11,CN(C(=O)C1CCOCC1)[C@@H]1CCC[C@@H](N2CCCC2)[C@@H]1O,-29.66
12,Cc1nc(CN2C(=O)CC[C@@H]3[C@H]2CCN3C(=O)c2ccccn2)cs1,3.46
13,CC(Cn1cccn1)n1cnc2ccc(F)cc2c1=O (centres undefined),32.71
14,O=C(NC1CC1)c1cc(NC(=O)N2CCSCC2)ccc1Cl,31.51
15,O=C(N[C@@H]1CC[C@@H](N2CCCC2)[C@@H]1O)c1cc2ccccc2[nH]1,51.88
16,O=C(Nc1ccccc1)N1CCc2nc(C(=O)N3CCCC3)sc2CC1,-18.86
17,Cc1cccc(C(=O)NCCCN2CCc3ccccc3C2)c1C,28.88
18,CC1(C)CCN(S(=O)(=O)N2CCCC(c3cccc(C(=O)O)c3)C2)CC1 (centres undefined),19.04
19,CCNC(=O)[C@@H]1C[C@H](N)CN1C(=O)c1c[nH]c2ccccc12,22.16
20,NC(=O)c1nc(CN2CCOC(C(F)(F)F)C2)no1 (centres undefined),43.91
21,Cc1cc(C)n(CC2CCCCN2CC(=O)N(C)Cc2ccco2)n1 (centres undefined),40.82
22,C=C(C)Cn1nc(C)c(CN2CCN(C3CCCCC3)C(=O)C2)c1C,-17.01
23,C[C@@H]1CN(Cc2nc(C(N)=O)no2)CC[C@@]1(O)C1CCOCC1,26.14
24,C[C@@H]1CN(CC(C)(C)N2CCOCC2)C[C@@]1(O)C1CC1,-10.59
25,CCC1c2ccsc2CCN1C(=O)NCc1cccnc1OC (centres undefined),66.27
26,COCCN1CCc2ncnc(-c3ccccc3)c2CC1,39.44

row,SMILES,INHIBITION [%]
1,O=c1[nH]c(-c2ccc(F)c(F)c2)nc2c1CCNC2,-18.12
2,CC(C)c1cc(NCC(O)c2ccc(F)cc2)n2nccc2n1 (centres undefined),-25.05
3,CCc1ccc(CNc2ccccc2CN2CCC(O)CC2)o1,-10.29
4,Cc1nc(-c2ccsc2)ccc1C(=O)NC(C)CN1CCOCC1 (centres undefined),50.75
5,Cc1noc(COCC(=O)N2CCCC(c3nccs3)C2)n1 (centres undefined),-7.96
6,N[C@H]1CN(CCCOc2ccccc2)C[C@@H]1C1CC1,18.64
7,Cc1ccc(-c2ccc(Cl)nn2)cc1S(=O)(=O)N1CCOCC1,4.88
8,CCN(CC1CCOC1)C(=O)c1ccccc1N1CCOCC1 (centres undefined),-45.72
9,COCC1CN(c2ccc(Cl)cc2C#N)CCO1 (centres undefined),29.3
10,COc1cccc2c(=O)n(CCN3CCNCC3)cnc12,50.61
11,CNC(=O)Cc1ccc(NC(=O)NCc2nc(C)sc2C)cc1,45.82
12,CC1(C)CN(CC(F)(F)F)CCN1CC(=O)NC1CCCC1,37.42
13,Cc1ccc2nc(C(=O)N3CCCC[C@]4(C)NC(=O)CCC[C@H]34)cn2c1,55.74
14,Cc1ccc(F)cc1NC(=O)C1CCCN1C(=O)C(C)C (centres undefined),15.27
15,CCc1nc(CNC(C)c2cccc(N3CCCC3=O)c2)cs1 (centres undefined),0.45
16,Cc1nn(C)c2cnn(CCCNS(=O)(=O)Cc3ccccc3)c12,-12.73
17,O=c1cc(-c2cccnc2)nc(-c2ccc(CN3CC[C@H](O)C3)cc2)[nH]1,39.51
18,O=C1CC2(CCN(c3nncs3)C2)CN1c1ccccc1 (centres undefined),-5.44
19,Cc1ncsc1CN1CCn2c(COc3cccnc3)cnc2C1C (centres undefined),-48.36
20,Cn1cnc(S(=O)(=O)N2CCO[C@H]3[C@@H](OCC4CC4)CC[C@@H]32)c1,-6.83
21,COC(=O)c1ccc(CNCc2cn(C)nc2C)cc1,14.26
22,CO[C@H]1CO[C@@]2(CCCN(C(=O)N3CCCC3)C2)C1,28.13
23,COc1cccc(CN(C)CCCn2cnc3c(N)ncnc32)c1,-51.87
24,CCn1c(CN2CCCC(O)(c3ccc(F)cc3)CC2)cnc1SC (centres undefined),49.87
25,Cn1ccnc1CN1CCN(CC(=O)NCC(F)(F)F)CC1,62.13
26,COc1ccc(CN(C)C(=O)NC(C)c2nncn2C)cc1F (centres undefined),-6.61
